In the supplement of paper PMC6135742:
Where a name gives a salt, the structure may show the parent alone. ± gives the standard deviation of the averaged measurements. The full ranking holds about 2,600 compounds; the median of “MBP+ mature oligodendrocyte number relative to DMSO vehicle control” is about -0.34, and the highest 2% start at about 13. The sample as a whole holds a higher share of the highest values than the screen did.

What follows are molecules tested on jimpy (Plp1 jimpy) mouse iPSC-derived oligodendrocyte progenitor cells (assay: MBP+ mature oligodendrocyte number relative to DMSO vehicle control (SDs above negative control mean); higher = more surviving jimpy oligodendrocytes (rescue)). Conditions: 10 µM; 3 days.
Method: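 Primary phenotypic screen of >3,000 bioactive compounds (Selleck L1700 and Sigma LO1280 libraries) at a single dose of 10 µM. Compounds were added to jimpy (Plp1 mutant) mouse iPSC-derived OPCs at the start of thyroid hormone-induced oligodendrocyte differentiation, one well per compound in 384-well plates. After 3 days cells were stained for MBP, Sox10 and DAPI and imaged with an Operetta system. MBP+ oligodendrocyte number and total cell number were expressed as the number of SDs above the mean of the DMSO negative control on the same plate (n=16 control wells per plate). Hits were defined as >=4 SD for oligodendrocytes and >=2 SD for total cells.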

| SMILES | MBP+ mature oligodendrocyte number |
| --- | --- |
| CN(C)C(=O)c1ccc(S(=O)(=O)c2ccc(NC(=O)[C@@](C)(O)C(F)(F)F)c(Cl)c2)cc1 | 19.5 |
| C[C@H](Oc1cc(-c2cnn(C3CCNCC3)c2)cnc1N)c1c(Cl)ccc(F)c1Cl [(S)-crizotinib] | -4.58 |
| Cc1ccc(Nc2c(F)cccc2Cl)c(CC(=O)O)c1 [Lumiracoxib] | 0.263 |
| CN1CCC(=C2c3ccccc3CCc3sccc32)CC1 [Pizotifen Malate] | -6.09 |
| Clc1ccccc1CN1CCc2sccc2C1 [Ticlopidine HCl] | 18.4 |
| COC(=O)[C@H](c1ccccc1Cl)N1CCc2sccc2C1 [Clopidogrel] | 1.42 |
| COC(=O)C1=C(C)NC(C)=C(C(=O)OC)C1c1cccc(NC(=O)NCCCN2CCC(c3cccc(OC)c3)CC2)c1 | < -3.85 |
| CCc1nc(N)nc(N)c1-c1ccc(Cl)cc1 [Pyrimethamine] | 49 |
| C[n+]1cccc(C(N)=O)c1 [1-Methylnicotinamide chloride] | -0.176 |
| N#CC[C@H](C1CCCC1)n1cc(-c2ncnc3[nH]ccc23)cn1 | 2.47 |
| c1ccc(-c2[nH]ncc2-c2ccnc3ccccc23)nc1 | -2.12 |
| CCN(CC)CC#CCOC(=O)C(O)(c1ccccc1)C1CCCCC1 (centres undefined) [Oxybutynin Chloride] | 13.5 |
| CCN(CC)CC#CCOC(=O)C(O)(c1ccccc1)C1CCCCC1 (centres undefined) [Oxybutynin chloride] | 29.7 |
| CCCC(C(=O)OCCN(CC)CC)(c1ccccc1)c1ccccc1 [SKF-525A hydrochloride] | -3.42 |
| CCN(CC)CCOC(=O)C(c1ccccc1)c1ccccc1 [Adiphenine HCl] | 0.0731 |
| Cc1cc2nc(NCCCO)n(CC(=O)c3cc(C(C)(C)C)c(O)c(C(C)(C)C)c3)c2cc1C | -4 |
| CC[C@H](NC(=O)[C@H](C)NC)C(=O)N1C[C@@H](O)C[C@H]1Cc1c(-c2[nH]c3cc(F)ccc3c2C[C@@H]2C[C@H](O)CN2C(=O)[C@H](CC)NC(=O)[C@H](C)NC)[nH]c2cc(F)ccc12 [Birinapant] | -5.76 |
| NCCCCCNCC12CC3CC(CC(C3)C1)C2 [IEM 1754 dihydrobroMide] | -4.82 |
| O=C1NCN(c2ccccc2)C12CCN(CCCC(c1ccc(F)cc1)c1ccc(F)cc1)CC2 [Fluspirilene] | -4.41 |
| O=C1NCC2(CCN(CCc3ccccc3)CC2)O1 [Fenspiride hydrochloride] | 10.5 |

| SMILES | MBP+ mature oligodendrocyte number |
| --- | --- |
| O=C1NCC2(CCN(CCc3ccccc3)CC2)O1 [Fenspiride HCl] | 21.6 |
| O=C(O)P(=O)(O)O [Foscarnet Sodium] | -1.56 |
| CC(=O)OC[C@H]1O[C@@H]([S-])[C@H](OC(C)=O)[C@@H](OC(C)=O)[C@@H]1OC(C)=O.CCP(CC)CC.[Au+] [Auranofin] | < -3.85 |
| CC1(C)O[C@@H]2C[C@H]3[C@@H]4CCC5=CC(=O)C=C[C@]5(C)[C@H]4[C@@H](O)C[C@]3(C)[C@]2(C(=O)CO)O1 [Desonide] | 9.44 |
| C[C@]12C=CC(=O)C=C1CC[C@@H]1[C@@H]2[C@@H](O)C[C@@]2(C)[C@H]1CC[C@]2(O)C(=O)CO [Prednisolone] | 7.54 |
| CCCC1O[C@@H]2C[C@H]3[C@@H]4CCC5=CC(=O)C=C[C@]5(C)[C@H]4[C@@H](O)C[C@]3(C)[C@]2(C(=O)CO)O1 (some centres undefined) [Budesonide] | 13.4 ± 10 |
| Nc1ccccc1NC(=O)c1ccc(CNc2nccc(-c3cccnc3)n2)cc1 [Mocetinostat (MGCD0103)] | < -6.7 |
| CC(O)C(O)[C@H]1CNc2nc(N)[nH]c(=O)c2N1 (stereo partly drawn) [(6R)-5,6,7,8-Tetrahydro-L-biopterin hydrochloride] | -1.5 |
| CCCn1c(=O)c2c(ncn2C)n(CCC)c1=O [1,3-Dipropyl-7-methylxanthine] | 0.502 |
| CO/N=C(\C(=O)N[C@@H]1C(=O)N2C(C(=O)O)=C(Cn3ccc(=N)n3CCO)CS[C@H]12)c1csc(N)n1 [Cefoselis Sulfate] | 0.982 |
| CC(C)C[C@H](NC(=O)[C@@H](NC(=O)c1cccc(-c2ccccc2)n1)[C@@H](C)O)B(O)O | < -6.7 |
| C[C@H](NC(=O)C(=O)Nc1ccccc1C(C)(C)C)C(=O)N[C@@H](CC(=O)O)C(=O)COc1c(F)c(F)cc(F)c1F [Emricasan] | 10.3 |
| CC(C)[C@H](NC(=O)c1ccc2ccccc2n1)C(=O)N[C@@H](CC(=O)O)C(=O)COc1c(F)cccc1F | 24.8 |
| NC[C@@H]1O[C@H](c2ccccc2)Cc2c1ccc(O)c2O | -0.675 |
| NC(N)=NC(N)=Nc1ccccc1 [1-Phenylbiguanide] | 0.289 |
| C[C@]12CC[C@H](O)CC1=CC[C@@H]1[C@@H]2CC[C@]2(C)C(n3cnc4ccccc43)=CC[C@@H]12 [Galeterone] | 16.8 |
| CC[C@H](/C=C/[C@@H](C)[C@H]1CC[C@H]2[C@@H]3CC=C4C[C@@H](O)CC[C@]4(C)[C@H]3CC[C@]12C)C(C)C [Stigmasterol] | -1.84 |
| CC(=O)[C@H]1CC[C@H]2[C@@H]3CC=C4C[C@@H](O)CC[C@]4(C)[C@H]3CC[C@]12C [Pregnenolone] | -3.89 |
| CC(C)C[C@H](NP(=O)(O)O[C@H]1O[C@H](C)[C@@H](O)[C@H](O)[C@@H]1O)C(=O)N[C@@H](Cc1c[nH]c2ccccc12)C(=O)O [Phosphoramidon disodium] | -0.211 |
